# Compound activity: PubChem, National Center for Advancing Translational Sciences (NCATS)
# HCV inhibitor: inhibitors of hepatitis C virus infection | AID 651820 | Huh7.5.1 HCVcc-Cre infection, luciferase reporter, 44 h | Potency, µM (series often up to 41.8 µM), without a hit: at the top dose activity change, negative = inhibition, hits mostly inhibitors | 3.4% of 340,000 active; also: % is scaled to controls: 0 for no effect and ±100 for the full control effect
#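 Seed cells (1,000/well) for 4 h; treat with compound and infect with HCVcc-Cre, moi about 0.5. Incubate 44 h, then detect luciferase activity.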
# NS1 function inh: influenza NS1 inhibition; AID 2326; 0.4% of 270,000 active; Potency, µM (titrated, usually from 46.1 µM), for inactives: at the highest dose activity, positive = more growth; calls by dose curve; also: actives are rising curves; nearly all actives have a fitted effect of over 50% in size
#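 Recovery from NS1-induced slow growth read by OD600 in budding yeast switched to galactose assay medium (pH 6.0, -URA) at 1:100 dilution. Compound 23 nl per well; the matching strain lacking NS1 serves as control.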
# SARS PLP yeast: inhibitors of SARS-CoV papain-like protease in yeast. S. cerevisiae expressing SARS-CoV PLpro, growth rescue. Potency, µM (doses to about 32.9 µM), for inactives: top-dose activity, positive = growth rescue, actives largely listed as activators. 0.19% of 330,000 active. AID 485353; calls by dose curve; also: 0% is about no effect; nearly all actives have a fitted effect of over 55% in size
# Pf growth 96h: P. falciparum growth inhibition at 96 hours. P. falciparum luciferase reporter growth, 96 h. Potency, µM (titrated, usually from 28.7 µM), for the others: at the highest dose activity change, negative = inhibition, hits mostly inhibitors. 6.9% of 320,000 active. AID 504834; also: % is scaled to controls: 0 for no effect and ±100 for the full control effect
#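 P. falciparum expressing integrated firefly luciferase, in erythrocytes at 2% hematocrit, 0.05% parasitemia, incubated with compounds 96 h at 37 C, 5% CO2. Growth inhibition read as loss of luminescence; two-generation exposure targets delayed-death apicoplast inhibitors.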
# AMA1 RON2 block: disrupts binding of P. falciparum AMA1 to RON2; AlphaScreen AMA1-biotinylated RON2 peptide binding; Potency, µM (top dose mostly 58.2 µM), for inactives: at the top dose activity change, negative = inhibition, usual class: inhibitors; 0.2% of 360,000 active;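 also: 0% = vehicle wells and -100% = peptide control; nearly all actives have a fitted effect of over 45% in size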
#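 AMA1 (3D7) with his tag at 25 nM final met compounds first, then biotinylated RON2 peptide at 25 nM; detection used donor plus acceptor beads, 10 µg/mL apiece, read by AlphaScreen after 30 min at room temperature.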
# Pf growth 48h: inhibits P. falciparum growth in the first generation, 48 h. 5.9% of 310,000 active. Potency, µM (top dose mostly 28.7 µM), without a hit: at the highest dose activity change, negative = inhibition, hits mostly inhibitors. P. falciparum luciferase growth in erythrocytes, 48 h; also: % is scaled to controls: 0 for no effect and ±100 for the full control effect
#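 Read-out is firefly luciferase luminescence from an integrated reporter in P. falciparum, so falling signal marks reduced parasite growth. Infected erythrocytes were at 2% hematocrit and 0.1% parasitemia (final) in Albumax-supplemented RPMI 1640.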
# The depositor's hits bear a star; ? = inconclusive; . = no result given; [ ] = dose if it differs, or a comment. A selection: hits, their analogues and other compounds. The true share with any hit is near 12%. Unless noted, calls follow the shape of the dose curve; as a rule, active = well fitted curve in the direction sought with a large enough effect; inconclusive = small, poorly fitted or top-dose-only effect, or another doubt; inactive = no such curve, though single readings can be large; an effect the other way counts as inactive or inconclusive. Potency is read from the fitted curve at half-maximal effect.
SMILES,HCV inhibitor,NS1 function inh,SARS PLP yeast,Pf growth 96h,AMA1 RON2 block,Pf growth 48h
CN1C(=O)CCC(CCC(=O)O)(c2ccccc2O)C1=O (stereo not drawn),9%,-3%,2%,-4%,1%,.
C=CCOc1ccc(-c2nc3c(c(=O)[nH]c(=O)n3CCCC)n2C)cc1Br,-18%,-2%,-13%,1%,-8%,2%
COC(=O)c1ccc2c(=O)n(CCCN3CCOCC3)c(=S)[nH]c2c1,3%,-10%,2%,-10%,-6%,-16%
CCOC(=O)c1c(NC(=S)N2CCCCC2)sc2c1CCN(C(=O)OCC)C2,-69%,2%,1%,?,0%,?
CCc1cc(=O)oc2c(CNCc3ccc(OC)cc3OC)c(O)c(Cl)cc12,17%,4%,-1%,?,14%,?
COC(=O)c1ccc(C2c3[nH]c4ccccc4c3C[C@H]3C(=O)N(C)CC(=O)N23)cc1 (stereo partly drawn),7%,-3%,3%,?,-18%,?
CCCc1ccc(-c2ccc(-c3noc(-c4ccncc4)n3)cc2)nc1,?,14%,7%,10µM*,28%,0%
CC(C)(C)c1ccc(NC(=O)COC(=O)C2(C)CC2(Cl)Cl)cc1 (stereo not drawn),11µM*,.,-7%,-20%,6%,-11%
COc1ccc(C(C)=O)cc1COC(=O)c1ccc(OCc2c(C)noc2C)cc1,?,-8%,-3%,8.3µM*,8%,?
COc1ccccc1CNC(=O)c1ccc(C)s1,-6%,-1%,1%,6.6µM*,-17%,60%
Cc1ccc(S(=O)(=O)c2nc(/C=C/c3ccccc3)oc2N2CCC(C(N)=O)CC2)cc1,.,.,.,.,-8%,.
CCC(=O)OCC(=O)[C@@]1(OC(=O)CC)[C@H](C)C[C@@H]2[C@@H]3[C@H]([C@@H](O)C[C@@]21C)[C@]1(C)C=CC(=O)C=C1C[C@@H]3Cl,.,.,.,4.1µM*,.,2.6µM*
Cc1ccc(C)c(S(=O)(=O)N2CCN(C(=O)[C@@H](NC(=O)c3ccc(F)cc3)C(C)C)CC2)c1,?,.,0%,?,-1%,9.3µM*
Cc1cccc(NC(=O)CSCC(=O)N(C)Cc2c(F)cccc2Cl)c1,?,.,10%,13µM*,8%,?
CCC(C)c1ccccc1NC(=O)CN1CCN(C/C=C/c2ccccc2)CC1 (stereo not drawn),-12%,-16%,-2%,13µM*,-15%,?
COc1ccc(C(C)=O)cc1COc1ccc(-n2cnnn2)cc1,10µM*,-53%,5%,.,-7%,-13%
Cc1ccc(S(=O)(=O)N2CCC(C(=O)Nc3nnc(C)s3)CC2)cc1,4%,18%,0%,13%,-1%,7%
C=CCn1cc(C(=O)NCc2ccc3c(c2)OCO3)c(=O)c2cc(S(=O)(=O)N(CC)CC)ccc21,?,52%,23%,?,5%,12µM*
CSc1ccccc1-n1nnnc1SCC(=O)Nc1ccccc1C,11µM*,-1%,-6%,-22%,0%,.
COc1ccccc1CN1CC(C(=O)NCc2cccnc2)CC1=O (stereo not drawn),-6%,-13%,1%,2.1µM*,-1%,15%
CC1=CCC2COC(c3ccc[n+](Cc4ccccc4)c3)C1C2 (stereo not drawn),5%,1%,-7%,-24%,9%,1.5µM*
COc1cccc(/C=N/NC(=O)c2ccoc2C)c1O,10µM*,-5%,1%,?,107%,?
CCOc1cc(CNCC(C)C)cc(Cl)c1OCc1ccccc1,?,-2%,-2%,5.2µM*,23%,13µM*
Cc1cccc(NC(=O)c2ccc(CN3CCc4ccccc4C3)cc2)c1C,?,3%,0%,?,6%,11%
CN(C(=O)CSc1nnc(N)s1)C1CCCCC1,22%,6%,2%,65%,-10%,?
